# Assay outcomes deposited in PubChem by National Center for Advancing Translational Sciences (NCATS).
# Many of the other results were omitted from the sample, so hits are more common in it than they were.
# Cycloheximide cs: counter-screen hit for Shiga toxin inhibitors, cycloheximide | cell reporter, cycloheximide protein synthesis inhibition counterscreen | max response, % | 300,000 tested, 12% active; in the data active = max response mostly above about 13%, no sharp cut-off; inactive = mostly below about 14%; note: read at 38.3 µM for the half of the compounds with a filed dose; 0% is about no effect
# AmpC no deterg: AmpC beta-lactamase inhibition without detergent. AmpC nitrocefin hydrolysis, absorbance 480 nm, 0.0001% Triton. Potency, µM (top dose mostly 57.1 µM), for inactives: top-dose activity change, negative = inhibition, most hits filed as inhibitors. 330,000 tested, 0.52% active;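 note: potency is the fitted concentration of half-maximal effect; plate controls were no compound for no effect and no enzyme for full effect; nearly all actives have a fitted effect of over 20% in size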
# Target sequence (P00811 whole entry, looked up): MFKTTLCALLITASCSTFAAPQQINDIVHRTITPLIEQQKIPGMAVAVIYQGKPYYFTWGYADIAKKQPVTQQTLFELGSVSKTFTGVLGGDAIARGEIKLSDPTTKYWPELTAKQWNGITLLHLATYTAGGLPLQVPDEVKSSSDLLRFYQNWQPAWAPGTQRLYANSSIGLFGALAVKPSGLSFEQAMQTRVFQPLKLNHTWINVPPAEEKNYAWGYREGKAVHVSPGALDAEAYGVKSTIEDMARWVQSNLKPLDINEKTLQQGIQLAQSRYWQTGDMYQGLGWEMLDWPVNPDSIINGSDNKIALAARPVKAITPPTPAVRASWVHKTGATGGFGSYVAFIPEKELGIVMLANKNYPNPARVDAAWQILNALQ
#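 AmpC (5.3 nM in the dispensed reagent) in 20 mM phosphate pH 7.0 with 0.01% (detergent screen) or 0.0001% Triton X-100 was preincubated with compounds for 15 min at room temperature. Nitrocefin was then added from an 800 uM solution, and hydrolysis was followed at 480 nm.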
# NS1 function inh: influenza NS1 inhibition | Potency, µM (highest dose often 46.1 µM), without a hit: top-dose activity, positive = more growth | 270,000 tested, 0.4% active | AID 2326; calls by dose curve; note: potency is the fitted concentration of half-maximal effect; actives are rising curves; nearly all actives have a fitted effect of over 50% in size
#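 Growth recovery, yeast-based: influenza A NS1 expressed in S. cerevisiae causes slow growth, and suppressors are detected by OD600. The parent strain without NS1 is used as positive control.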
# AmpC detergent: blocks E. coli AmpC beta-lactamase in detergent assay | P00811 | AmpC hydrolysis of nitrocefin, absorbance 480 nm, 0.01% Triton | AID 485294 | 370,000 tested, 0.041% active | Potency, µM (titrated, usually from 114 µM), for inactives: top-dose activity change, negative = inhibition, most hits filed as inhibitors;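 note: potency is the fitted concentration of half-maximal effect; 0% = no-compound wells and -100% = no-enzyme wells; nearly all actives have a fitted effect of over 25% in size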
#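 20 mM phosphate pH 7.0 + 0.01% (detergent screen) or 0.0001% Triton X-100; 5.3 nM AmpC reagent; cpd preinc 15 min RT; nitrocefin (800 uM stock) to start; A480 q20 s × 4 min; Activity was normalised to no-enzyme and no-compound control wells.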
# Shiga inhibitor: Shiga toxin inhibition | AID 2315 | inhibition, % at 38.7 µM | Vero cells, Shiga toxin protein synthesis inhibition reporter | 290,000 tested, 9.2% active; in the data active = inhibition mostly above about 28%, no sharp cut-off; inactive = mostly below about 43%; note: 0% is about no effect
# * marks the source's active call; other numbers are inactive results; i = inactive; u = inconclusive; x = no result shown; [ ] = another dose, or the depositor's remark. Unless noted, calls come from the whole dose curve; as a rule, active = well fitted curve in the direction sought with a large enough effect; inconclusive = small, poorly fitted or top-dose-only effect, or another doubt; inactive = no such curve, though single readings can be large; an effect the other way counts as inactive or inconclusive.
SMILES,Cycloheximide cs,AmpC no deterg,NS1 function inh,AmpC detergent,Shiga inhibitor
NS(=O)(=O)c1ccc(NC(=O)/C=C/c2ccccc2[N+](=O)[O-])cc1,-3,-43%,x,5%,22
COc1cc(Cl)ccc1OCc1cc(C(=O)NCC(C)c2ccccc2)no1 (stereo not drawn),25*,3%,-36%,-12%,33
Cc1ccc2oc(-c3ccc(C)c(NC(=O)/C=C/c4ccc(Cl)cc4)c3)nc2c1,x,x,x,-4%,x
COc1ccc(-c2oc3ccc(N4CCOCC4)cc3c2/C=C/c2ccc(OC)c(OC)c2)cc1,12*,33%,11%,-2%,30*
CC(=O)c1ccc(NC(=O)C(C)n2nc(-c3ccccc3)ccc2=O)cc1 (stereo not drawn),x,x,x,22%,x
O=C(CSc1nccn1Cc1ccco1)Nc1ccccc1C(F)(F)F,28*,198%,3%,13%,21
CC1OC(OC2C(CO)OC(OC3C(CO)OC(O)C(O)C3O)C(O)C2O)C(O)C(O)C1NC1C=C(CO)C(O)C(O)C1O (stereo not drawn),-5,x,x,x,-4
CCCCCOC(=O)C1=C(C)Nc2nnnn2C1c1ccccc1Cl (stereo not drawn),-1,9%,-9%,-9%,-9
C/C=C/c1ccc(OCCOc2cccc3cccnc23)c(OC)c1,22*,-2%,-7%,-1%,36
O=C(O)c1cccc(NC(=S)NC(NC(=O)c2cccc([N+](=O)[O-])c2)C(Cl)(Cl)Cl)c1 (stereo not drawn),11*,-36%,u,1%,21
CCOC(=O)C1=C(C)Nc2ccccc2N=C1NC(=O)c1cc(C)on1,x,-10%,x,-1%,x
CCc1ccc2[nH]c(=O)c(CN(Cc3ccc(F)cc3)C(c3nnnn3CCN3CCOCC3)C(C)C)cc2c1 (stereo not drawn),43*,-11%,18%,0%,28*
OCCNc1ncnc2nc[nH]c12,x,x,13%,x,x
CSC(=Nc1ccccc1)C(C#N)c1nc2ccccc2[nH]1 (stereo not drawn),-2,-45%,-8%,6%,-2
COc1cc(/C=C(\C#N)C(=O)Nc2cccc(C(=O)O)c2)ccc1OCc1ccc(C)cc1,26*,-32%,-1%,-13%,74*
OCc1cc(Br)ccc1OCc1nc2ccccc2s1,45*,-36%,2%,-2%,82*
Cc1cc(S(=O)(=O)N2CCCCC2)ccc1OCC(=O)N1CCCC1,-4,34%,1%,-11%,7
C=CCn1c(=O)c(C(=O)Nc2ccccc2O)c(O)c2ccccc21,8,-20%,4%,-12%,17
CCOC(=O)c1cc(C#N)c(SCC(=O)Nc2ccc(C(C)=O)cc2)[nH]c1=O,17*,-28%,3%,0%,47*
C1CCC(Nc2nnnn2C2CCCCC2)CC1,-4,-15%,3%,-11%,20
CSc1ccc(/C=N/N2CCN(c3ccccc3)CC2)cc1,-1,-14%,x,u,17
CCCN(C(=O)CCc1nc(-c2ccccc2F)no1)c1ccc(CC)cc1,x,x,x,7%,x
O=C(NCc1cccnc1)C(=O)NCC(c1ccco1)N1CCN(c2ccc(F)cc2)CC1 (stereo not drawn),14,67%,9%,2%,-1
CC(C)C[C@@H](C(=O)N[C@@H](C(=O)O)c1ccccc1)N1C(=O)N2CCc3c([nH]c4ccccc34)[C@@]2(C)C1=O,-3,-19%,u,-5%,-1
N#Cc1nc(-c2ccc(OCc3ccc(Cl)cc3)cc2)oc1NCc1cccnc1,35*,-12%,u,-1%,75*
SMILES,Cycloheximide cs,AmpC no deterg,NS1 function inh,AmpC detergent,Shiga inhibitor
O=C(NCc1cccnc1)c1ccc(-c2cccc(Cl)c2Cl)o1,12,142%,-7%,-4%,16
Clc1ccc(C2=NOC(c3nnc(-c4ccccc4)o3)C2)cc1 (stereo not drawn),-2,-4%,-4%,-4%,-2
CCOc1ccccc1-n1nnnc1SCc1nc2ccccc2s1,48*,-48%,-14%,-1%,168*
CCCOc1ccc(/C=N/Nc2cccc([N+](=O)[O-])c2)c(O)c1,82*,-34%,-31%,u,81*
N#CCSc1nc2ccc(N3CCCCC3)cc2c(=O)n1Cc1ccccc1,21*,-26%,u,-13%,38*
O=C(NCC1CCCO1)Nc1ccccc1 (stereo not drawn),-1,-8%,10%,u,-1
COc1ccc2c(c1OC)C(=O)N(c1ccccc1)C2=O,39*,-7%,-3%,5%,47*
Cc1cc(C)c2cc(C(=O)Nc3ccc4c(c3)OCO4)[nH]c2c1,-4,-25%,1%,-4%,-14
